Each structure is given as a SMILES string. The panel holds about 83,000 compounds, 20% with a hit somewhere; the sample as a whole holds those more often.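 The endpoint reported here, percent growth, reads 100 for growth as untreated, 0 for no net growth and -100 for all cells dead.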 A number with no mark means an inactive call. Active and inactive are the calls of the source. How the source made its calls: active means growth percent below 10; inactive means the rest.

This experiment has as its system HL-60(TB) leukemia. The experiment is described as follows: NCI-60 one-dose screen, 48 h (100 = growth as untreated, 0 = no growth, -100 = all killed). The following applies: 10 µM unless noted.
In the case of `CC(=O)Nc1ccc(-n2cnc3ccc(-c4ccc(O)cc4)cc32)cc1`, the growth is 38.2%.

Take `CCOC(=O)C1=C(N)N(c2ccccc2)C2=C(C(=O)CC(C)(C)C2)C1c1ccc(N2CCOCC2)cc1` (centres undefined): the growth was 101%.

For the compound `N#Cc1c(NC(=O)c2ccc(C(F)(F)F)cc2)sc2c1CCC(=O)C2`, the growth was 7.73% (active).

With `COc1c(F)ccc(C(=O)Nc2ccc3nc(NC(=O)C4CCCN(S(=O)(=O)c5ccc(C(F)(F)F)cc5)C4)sc3c2)c1F` (centres undefined), the growth is 101%.

Consider `COc1ccc(OC)c(Cn2cc(C#N)c(N)c2C(=O)c2ccc(Br)cc2)c1`, for which the growth is 20.7%.

In the case of `N#C/C(=C/c1ccc(Cl)cc1)c1nnc(NC(=O)c2ccc(-n3c(=O)[nH]c4ccccc4c3=O)cc2)s1`, the growth is 98.2%.

As for `Cc1nc2sccn2c1-c1nnc(SCc2ccccc2)o1`, the growth was 89.9%.

`Cc1ccc2nc(SCc3ccccc3F)n(-c3ccccc3)c(=O)c2c1`: the growth was 104%.

Consider `COc1ccc(-c2c(Nn3cnnn3)no[n+]2[O-])cc1`, for which the growth is 38.8%.

With `COC(OC)C1=C(C)OC(N)=C(C#N)C12C(=O)Nc1ccccc12` (centres undefined), the growth was 67.6%.

Take `C=C1CC[C@@H]2[C@]3(C)COC(c4cn(-c5ccccc5)nc4-c4cccc([N+](=O)[O-])c4)O[C@@H]3CC[C@@]2(C)[C@@H]1C/C=C1/C(=O)OC[C@H]1O` (some centres undefined): the growth was 12.6%.

Regarding `COc1ccc2cc([C@H](C)C(=O)N/N=C/c3ccc(Br)cc3)ccc2c1`, the growth is 91.3%.

On to `O=C(CNc1nc(-c2ccccc2)cs1)Nc1ccc(Cl)cc1[N+](=O)[O-]`, for which the growth was -15.1% (active).

Consider `COC(=O)CSC1=C(C)C(=O)C(OC)=C(OC)C1=O`, for which the growth was 45.9%.

Consider `COc1ccc(N=Nc2c(N)nn3c(-c4ccc(OC)c(OC)c4)ccnc23)cc1`, for which the growth was 92%.

Regarding `COc1ccc2[nH]cc(/C=N/Nc3ccc(Br)cn3)c2c1`, the growth was 5.34% (active).

For the compound `N#CC1=C(c2cccs2)Nc2c(c(-c3ccccc3)nn2-c2ccccc2)C12C(=O)Nc1ccc(Cl)cc12` (centres undefined), the growth was -4.48% (active).

As for `COc1ccc(C(=O)/C=C/c2ccc(OCc3ccc(F)cc3)c(OC)c2)cc1OC`, the growth is -5.63% (active).

For the compound `C=CC[N+](C)(C)CCn1c2ccccc2c2nc3cc(C)c(C)cc3nc21`, the growth is 97.7%.

With `CC1=C(C(=O)OC(C)C)C(c2ccc(O)cc2)NC(=S)N1` (centres undefined), the growth was 88.1%.

For `COc1cc2c(cc1OC)/C(=C\c1sc(Nc3ccc(O)cc3)nc1O)C(C(=O)O)=N2`, the growth is -17.5% (active).

As for `COc1ccc(N(C)c2cc(C#N)nc3ccccc23)cc1/C=C/C(=O)NO`, the growth was -28.7% (active).

In the case of `CC(=O)C[n+]1cccc2c3ccccc3ccc21`, the growth is 85%.

Regarding `N#Cc1cnn(C(=O)c2ccccc2Br)c1NC(=O)c1ccc(Br)cc1Cl`, the growth was 107%.

With `S=C(NCCc1ccccc1)Nc1ccc(OCc2nc3ccc(Cl)cc3[nH]2)cc1`, the growth was 11.6%.

Turning to `CN1CCO/C1=C(/NC(=O)c1ccc(Cl)cc1)[P+](c1ccccc1)(c1ccccc1)c1ccccc1`, the growth is 54.7%.

For the compound `CNC(=O)c1cc(Oc2ccc3nc(NC(=O)Nc4cccc(OC(F)(F)F)c4)sc3c2)ccn1`, the growth was 62.7%.

For `Cc1ccc(/C=C/c2n(Cc3ccc4ccccc4c3)c3ccccc3[n+]2Cc2ccc3ccccc3c2)cc1`, the growth is -45.5% (active).

As to `O=C(Cc1ccc2c(c1)CN(C1CCC(=O)NC1=O)C2=O)NCc1cccc2ccccc12` (centres undefined), the growth is -24.9% (active).

For the compound `O=C1Nc2cc(-c3ccc(NS(=O)(=O)c4ccc(-c5ccccc5)cc4)cc3)ccc2/C1=C/c1ccc[nH]1`, the growth was 31%.

Take `COc1ccc(C(=O)CSc2nnc(-c3c[nH]c4ccccc34)n2-c2ccccc2)cc1`: the growth is 81.3%.

As for `COc1csc(/C=N/NC(=O)c2[nH]c3ccc(Br)cc3c2-c2ccccc2)c1`, the growth was -42.8% (active).

Turning to `CC(=O)Nc1ccc(-n2cnc3cc(-c4ccc(O)cc4)ccc32)cc1C`, the growth is 26.6%.

As to `O=C1c2cccc3c(N4CCN(c5ccccc5)CC4)ccc(c23)C(=O)N1c1cccc(-c2nn(-c3ccccc3)cc2-c2nc3ccccc3s2)c1`, the growth was 98.5%.

For the compound `CCCCCCn1c(O)c(N=Nc2nc(-c3cc4ccccc4oc3=O)cs2)c2ccccc21`, the growth is 87.8%.

In the case of `Cn1c(O)c(N=Nc2nc(-c3cc4ccccc4oc3=O)cs2)c2cc(Br)ccc21`, the growth was 96.6%.

Regarding `O=C(CSc1nnc(-c2ccc(-c3nc4ccc(Cl)cc4[nH]3)cc2)o1)Nc1ccc(Cl)cc1`, the growth is 4.27% (active).

On to `CC1=C(C)C(=O)C(N2CCSCC2)=CC1=O`, for which the growth is 89.3%.

For the compound `CC(=O)C1=C(C)NC(SCC(=O)Nc2ccc(S(=O)(=O)Nc3cc(C)on3)cc2)=NC1c1ccccc1` (centres undefined), the growth is 100%.
